Reference: PubChem BioAssay (NCATS)
Several values for one entry are separate records, joined by “and”; a condition that tells them apart may be missing. Equal values may be shown once. Records with an inconclusive call do not appear. Activity calls are given as the source filed them. Unless noted, calls follow the shape of the dose curve; as a rule, active = well fitted curve in the direction sought with a large enough effect; inconclusive = small, poorly fitted or top-dose-only effect, or another doubt; inactive = no such curve, though single readings can be large; an effect the other way counts as inactive or inconclusive.

Columns and labels:
[1] = molecular target: Cellular tumor antigen p53 (Homo sapiens) (UniProt P04637); test: Primary qHTS for small molecule compounds that upregulate eGFP-tagged delta133p53alpha (in N-terminal) cells. (AID 2060322); details: NCI-H358 eGFP-delta133p53alpha fluorescence, 24 h; activation: hits give high values;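 also: series mostly up to about 56 µM; 0% = DMSO vehicle and 100% = reference activator; nearly all actives have a fitted effect of over 75% in size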
Outline: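 NCI-H358 cells pre-induced 24 h with 10 ng/ml doxycycline to express N-terminal eGFP-delta133p53alpha, then dosed 24 h at 37C without doxycycline; fixed, Hoechst-stained, GFP intensity by laser scanning cytometry, normalized to DMSO (0%) and 57.5 uM 5-azacytidine (100%).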

[2] = molecular target: Cellular tumor antigen p53 (Homo sapiens) (UniProt P04637); test: Primary qHTS for small molecule compounds that upregulate eGFP-tagged delta133p53alpha (in C-terminal) cells. (AID 2060324);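 also: 0% = DMSO wells and 100% = 57.5 µM 5-azacytidine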
Outline: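 NCI-H358 cells pre-induced 24 h with 100 ng/ml doxycycline to express delta133p53alpha-eGFP, then dosed in doxycycline-free medium for 24 h at 37C. Fixed, Hoechst-stained; GFP intensity by laser scanning cytometry, normalized to DMSO wells.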

[3] = molecular target: Aldehyde dehydrogenase, mitochondrial (Homo sapiens) (UniProt P05091); test: qHTS for Inhibitors of the Aldehyde Dehydrogenase Family (ALDH2) Validation screens (AID 2061302; active = well fitted inhibition curve with a large enough effect; title and protocol of this record describe different tests;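 also: plate controls were DMSO vehicle for no effect and maximal DPI positive control response for full effect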)
[4] = molecular target: Aldehyde dehydrogenase, mitochondrial (Homo sapiens) (UniProt P05091); test: qHTS for Inhibitors of the Aldehyde Dehydrogenase Family (ALDH2) Confirmatory screens (AID 2061303; active = well fitted inhibition curve with a large enough effect; title and protocol of this record describe different tests; also: % is scaled to controls: 0 for no effect and ±100 for the full control effect; nearly all actives have a fitted effect of over 45% in size)
[5] = qHTS for Inhibitors of the Aldehyde Dehydrogenase Family (ALDH1A2, ALDH1A3, ALDH2, ALDH3A1) (AID 2061307); also: test system not described further here; potency is read from the fitted curve at half-maximal effect; nearly all actives have a fitted effect of over 50% in size
[6] = molecular target: Retinaldehyde dehydrogenase 3 (Homo sapiens) (UniProt P47895); test: qHTS for Inhibitors of the Aldehyde Dehydrogenase Family (ALDH1A3) Validation screen (AID 2061312); also: % is scaled to controls: 0 for no effect and ±100 for the full control effect; nearly all actives have a fitted effect of over 45% in size
[7] = molecular target: Aldehyde dehydrogenase 1A1 (Homo sapiens) (UniProt P00352); test: qHTS for Inhibitors of the Aldehyde Dehydrogenase Family (ALDH1A1) Confirmatory screens (AID 2061316); also: potency is read from the fitted curve at half-maximal effect; nearly all actives have a fitted effect of over 65% in size

Cellular tumor antigen p53 (Homo sapiens), sequence (P04637 whole entry, looked up): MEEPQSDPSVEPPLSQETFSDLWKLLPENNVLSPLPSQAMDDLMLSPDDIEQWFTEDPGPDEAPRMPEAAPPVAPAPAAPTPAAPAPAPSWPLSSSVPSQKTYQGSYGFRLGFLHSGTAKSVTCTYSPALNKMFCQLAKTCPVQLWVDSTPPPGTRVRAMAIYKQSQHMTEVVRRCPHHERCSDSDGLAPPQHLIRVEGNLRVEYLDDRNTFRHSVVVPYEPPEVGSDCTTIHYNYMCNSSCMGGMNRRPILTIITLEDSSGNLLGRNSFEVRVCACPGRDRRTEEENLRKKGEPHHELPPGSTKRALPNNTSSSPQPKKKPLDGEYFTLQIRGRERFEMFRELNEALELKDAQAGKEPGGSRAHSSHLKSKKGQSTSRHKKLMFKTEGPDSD

NC(=O)COc1c(F)cc(SCCNS(=O)(=O)c2ccccc2)cc1F
active: Potency [5] 11.3 µM | Potency [7] 14.2 µM
inactive: activation [1] -8.4% | Potency [2] | Potency [3] | Potency [4] | Potency [6]

NC(=NCCC[C@H](N)C(=O)O)N[N+](=O)[O-]
inactive: activation [1] -32.4% | Potency [2] | Potency [3] | Potency [6]

COC(=O)N1CCN(C(=O)Cc2ccc(Cl)c(Cl)c2)C(CN2CCCC2)C1 (configuration not stated)
inactive: activation [1] 5.56% | Potency [2] | Potency [3] | Potency [6]

COc1ccc2c(c1OC)C(=O)O[C@H]2[C@@H]1c2cc3c(cc2CCN1C)OCO3
inactive: activation [1] 9.21% and -17.4% | Potency [2] | Potency [3] | Potency [6]

CCS(=O)(=O)Nc1cccc(C(=C2CCCCC2)c2cnc[nH]2)c1
inactive: activation [1] -47% | Potency [2] | Potency [3] | Potency [6]

NCCCP(=O)(O)O
inactive: activation [1] -25.8% | Potency [2] | Potency [3] | Potency [6]

CC(N)[C@H](O)c1ccc(O)c(O)c1 (some centres not stated)
inactive: activation [1] -12.2% | Potency [2] | Potency [3] | Potency [6]

C=CCN1CC[C@]23CCCCC2[C@H]1Cc1ccc(O)cc13 (some centres not stated)
inactive: activation [1] -35.3% | Potency [2] | Potency [3] | Potency [6]

COc1ccc2[nH]c3c(c2c1)CCNC3
inactive: activation [1] -23.5% | Potency [2] | Potency [3] | Potency [6]

Nc1ccc(CCN2CCN(c3cccc(C(F)(F)F)c3)CC2)cc1
inactive: activation [1] -62.8% | Potency [2] | Potency [3] | Potency [6]

CC(=O)[C@H]1CC[C@H]2[C@@H]3CC[C@H]4C[C@](C)(O)CC[C@]4(C)[C@H]3CC[C@]12C
inactive: activation [1] -8.47% and -37.3% | Potency [2] | Potency [3] | Potency [6]
